Data published in PubChem BioAssay (Tox21).
Results filed as inconclusive are left out. Activity calls are given as the source filed them. Unless noted, the call rests on the fitted dose curve; in most records, active means well fitted curve in the direction sought with a large enough effect in the repeat runs; inconclusive means weak or mixed curves; inactive means flat fitted curve, though single readings scatter.

Assays:
[1] = qHTS assay to test for compound auto fluorescence at 535 nm (green) in HEK293 cells (AID 720680)
[2] = qHTS assay to test for compound auto fluorescence at 460 nm (blue) in HEK293 cell free culture (AID 720681)
In short: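 Blue fluorescence (Ex 405/Em 460 nm, triamterene-equivalent) was read immediately after pin transfer of compound or DMSO into medium (DMEM, 10% FBS) without cells.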

[3] = qHTS assay to test for compound auto fluorescence at 535 nm (green) in HEK293 cell free culture (AID 720682)
In short: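 Green-label autofluorescence (485 nm excitation, 535 nm emission) measured on compound added to cell-free culture medium (DMEM, 10% FBS). Output is expressed relative to fluorescein.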

[4] = qHTS assay to test for compound auto fluorescence at 590 nm (red) in HEK293 cell free culture (AID 720683)
In short: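 Red-channel autofluorescence of compounds in culture medium (DMEM, 10% FBS), no cells, measured at 540/590 nm. Rose Bengal sodium is the reference fluorophore for equivalence.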

[5] = qHTS assay to test for compound auto fluorescence at 590 nm (red) in HepG2 cell free culture (AID 720684)
In short: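 Steps: dispense MEM/10% FBS medium, no cells; pin compound or DMSO vehicle; read red channel, Ex/Em 540/590 nm. Output given as Rose Bengal sodium equivalents.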

[6] = qHTS assay to test for compound auto fluorescence at 460 nm (blue) in HepG2 cell free culture (AID 720685)
In short: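 Compound (23 nL) or DMSO pinned into cell-free MEM with 10% FBS; blue fluorescence read at 405/460 nm excitation/emission, expressed as auto-fluorescence equivalency to triamterene.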

[7] = qHTS assay to test for compound auto fluorescence at 535 nm (green) in HepG2 cell free culture (AID 720686)
[8] = qHTS assay to test for compound auto fluorescence at 460 nm (blue) in HepG2 cells (AID 720687)
In short: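 Blue-channel autofluorescence (Ex/Em 405/460 nm, triamterene-equivalent) was measured after 1 hr compound exposure at 37 C, 5% CO2. Cells were HepG2, plated overnight at 37 C in MEM plus 10% FBS.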

[9] = target: Glucocorticoid receptor (Homo sapiens) (UniProt P04150); test: qHTS assay to identify small molecule agonists of the glucocorticoid receptor (GR) signaling pathway (AID 720691; active means well fitted activation curve with a large enough effect in the signal ratio in the repeat runs, not every such curve was filed as active; the % refers to the signal ratio)
In short: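 Agonist mode in a HeLa line carrying a GRE-controlled beta-lactamase reporter. Compounds act for 18 h at 37 C before a 2 h room-temperature FRET substrate step and fluorescence reading.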

[10] = target: Glucocorticoid receptor (Homo sapiens) (UniProt P04150); test: qHTS assay to identify small molecule antagonists of the glucocorticoid receptor (GR) signaling pathway (AID 720692; active means well fitted inhibition curve with a large enough effect in the signal ratio in the repeat runs, not every such curve was filed as active; the % refers to the signal ratio)
In short: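 Cells plated, rested 4 h at 37 C/5% CO2; compounds in DMSO pin-transferred; dexamethasone added to 5 nM final; 18 h at 37 C; B/G FRET substrate added, 2 h room temperature; fluorescence measured.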

Measured: Potency

Sequence of Glucocorticoid receptor (Homo sapiens) (P04150 whole entry, looked up): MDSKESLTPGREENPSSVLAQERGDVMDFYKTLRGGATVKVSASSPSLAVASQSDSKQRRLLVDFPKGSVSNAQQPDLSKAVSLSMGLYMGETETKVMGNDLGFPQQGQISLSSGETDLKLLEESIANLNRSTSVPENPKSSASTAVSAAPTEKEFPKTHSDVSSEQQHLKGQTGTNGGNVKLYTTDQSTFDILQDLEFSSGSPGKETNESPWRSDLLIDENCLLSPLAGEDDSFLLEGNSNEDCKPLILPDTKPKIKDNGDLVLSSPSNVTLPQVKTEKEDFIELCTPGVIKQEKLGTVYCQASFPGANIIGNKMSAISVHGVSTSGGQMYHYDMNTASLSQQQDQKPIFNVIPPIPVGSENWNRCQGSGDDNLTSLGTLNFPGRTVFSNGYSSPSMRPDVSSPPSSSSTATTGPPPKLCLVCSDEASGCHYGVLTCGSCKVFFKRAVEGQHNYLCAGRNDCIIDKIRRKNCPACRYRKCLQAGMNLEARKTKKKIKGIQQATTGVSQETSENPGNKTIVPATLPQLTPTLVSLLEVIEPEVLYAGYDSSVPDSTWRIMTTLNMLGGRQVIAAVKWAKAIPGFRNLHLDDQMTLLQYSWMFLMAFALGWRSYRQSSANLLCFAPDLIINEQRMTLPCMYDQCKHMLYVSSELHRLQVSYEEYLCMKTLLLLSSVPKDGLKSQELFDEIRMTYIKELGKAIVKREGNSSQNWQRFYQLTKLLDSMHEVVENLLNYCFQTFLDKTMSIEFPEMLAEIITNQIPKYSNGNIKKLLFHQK

CC(CCc1ccccc1)NC(C)C(O)c1ccc(O)cc1 (centres undefined)
not listed: [10]
inactive: all other assays above

CCOc1nc(C(Cl)(Cl)Cl)ns1
not listed: [9] | [10]
inactive: all other assays above

CCOC(=O)CP(=O)(OCC)OCC
not listed: [9] | [10]
inactive: all other assays above

CC1(C)CON(Cc2ccccc2Cl)C1=O
not listed: [9] | [10]
inactive: all other assays above

Cc1nc(N)nc(N)n1
not listed: [10]
inactive: all other assays above

CC(C)(C)OC(=O)c1ncn2c1[C@@H]1CCCN1C(=O)c1c(Br)cccc1-2
not listed: [9] | [10]
inactive: all other assays above

Cc1coc2c1CCC(C)C2 (centres undefined)
not listed: [10]
inactive: all other assays above

Nc1cnn(-c2ccccc2)c(=O)c1Cl
inactive: all assays above

CN/C(=N\[N+](=O)[O-])NCC1CCOC1 (centres undefined)
inactive: all assays above

Cc1cc(C)c(C(=O)P(=O)(C(=O)c2c(C)cc(C)cc2C)c2ccccc2)c(C)c1
inactive: all assays above

CCOP(=S)(OCC)Oc1cc(-c2ccccc2)on1
inactive: all assays above

Nc1cc(Cl)ccc1O
inactive: all assays above

CCC#N
inactive: all assays above

O=C(O)c1ccc2[nH]cc(CCCCN3CC=C(c4ccccc4)CC3)c2c1
inactive: all assays above

CC(C)COP(=O)(OCC(C)C)OCC(C)C
inactive: all assays above

CC(CC(C#N)(c1ccccc1)c1ccccc1)N(C)C (centres undefined)
inactive: all assays above

Cc1cccc(C#N)c1
inactive: all assays above

COc1cc(OC)nc(Sc2cccc(Cl)c2C(=O)O)n1
inactive: all assays above

COc1cc(C[C@@H](C)N)c(OC)cc1C
inactive: all assays above

CCOC(=O)N(C)C(=O)CSP(=S)(OCC)OCC
inactive: all assays above

CC(C)CC#N
inactive: all assays above

COc1cc(OC)nc(NC(=O)NS(=O)(=O)c2ncccc2OCC(F)(F)F)n1
inactive: all assays above

c1cc2c(c(N3CCNCC3)c1)OCCO2
inactive: all assays above

CC(Cl)(Cl)[N+](=O)[O-]
inactive: all assays above
